Only some compounds are listed: those with a hit (about 11% of all), similar ones and a draw of the others.
USP30 block: blocks human USP30 ubiquitin-rhodamine cleavage; purified USP30, Ub-rhodamine cleavage fluorescence; inhibition, % at 25 µM; actives 5.3% (n = 47,000); AID 1645860
OTUD3 inh: human OTUD3 deubiquitinase inhibition; inhibition, % at 25 µM; Q5T2D3; purified OTUD3, Ub-rhodamine fluorescence, 2 h; actives 0.7% (n = 47,000)
Target sequence (Q5T2D3 whole entry, looked up): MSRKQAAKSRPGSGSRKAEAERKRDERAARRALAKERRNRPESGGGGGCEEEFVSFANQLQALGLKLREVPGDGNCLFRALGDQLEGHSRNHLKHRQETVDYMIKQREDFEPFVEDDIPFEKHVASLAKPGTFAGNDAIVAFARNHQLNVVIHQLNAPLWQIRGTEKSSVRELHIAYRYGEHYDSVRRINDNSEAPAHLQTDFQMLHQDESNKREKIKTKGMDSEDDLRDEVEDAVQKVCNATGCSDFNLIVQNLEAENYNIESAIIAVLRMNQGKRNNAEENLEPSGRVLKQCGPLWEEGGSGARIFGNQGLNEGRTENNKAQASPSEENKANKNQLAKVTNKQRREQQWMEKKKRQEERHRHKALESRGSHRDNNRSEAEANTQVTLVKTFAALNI
USP28 inh: blocks human USP28 ubiquitin-rhodamine cleavage. Q96RU2. purified USP28, Ub-rhodamine cleavage fluorescence, 30 min. inhibition, % at 25 µM. actives 3% (n = 47,000). AID 1645857
USP17 block: blocks human USP17 ubiquitin-rhodamine cleavage. A8MUK1. purified USP17, Ub-rhodamine cleavage fluorescence, 3 h. inhibition, % at 50 µM. actives 6.5% (n = 47,000). AID 1645855
The depositor's hits bear a star. No stated cut-off is given here; in the data, active means inhibition above about 30%; inactive means the rest.

How did COc1ccc(Cl)cc1NC(=O)c1cc(-c2ccncc2)n[nH]1 do in these assays?
USP30 block: 20; OTUD3 inh: 2; USP28 inh: 7; USP17 block: 13

How did CC1=C(c2ccc(C)c(C)c2)S(=O)(=O)NC1=NCC(=O)NCCc1ccc(C)cc1 do in these assays?
USP30 block: 69*; OTUD3 inh: 9; USP28 inh: 32*; USP17 block: 15

Results for COc1ccc(CC(=O)Nc2c(NCc3ccccc3)c3ccccc3oc2=O)cc1 ?
USP30 block: 75*; OTUD3 inh: 14; USP28 inh: 34*; USP17 block: 85*

What do the screens show for `Cc1nc2nc(CN(C(=O)C(C)C)c3ccccc3)nn2c(C)c1Cl`?
USP30 block: 0; OTUD3 inh: -2; USP28 inh: 0; USP17 block: -3

What do the screens show for `N#Cc1ccc(CN2CCC3(CC2)CC3c2nnc(-c3cccc(F)c3)o2)cc1` (configuration not stated)?
USP30 block: -23; OTUD3 inh: -4; USP28 inh: -3; USP17 block: -12

How did Cc1ccc(CNS(=O)(=O)c2cc3n(c2)CCCN(C)C3=O)cc1 do in these assays?
USP30 block: -1; OTUD3 inh: -1; USP28 inh: 0; USP17 block: -2

What do the screens show for `COc1cc2c(cc1OC)C(COc1ccccc1OC)N(C(=O)c1ccc3ccccc3c1)CC2` (configuration not stated)?
USP30 block: -31; OTUD3 inh: 1; USP28 inh: 4; USP17 block: 52*

What do the screens show for `O=C(O)c1ccccc1C(=O)Nc1ccc(SC(C(=O)Nc2cccc(Cl)c2)c2ccccc2)cc1` (configuration not stated)?
USP30 block: 17; OTUD3 inh: 28; USP28 inh: 34*; USP17 block: 51*

What do the screens show for `COc1ccc(CC(=O)Nc2nc(-c3ccc(OC)c(OC)c3)ns2)cc1`?
OTUD3 inh: -1; USP17 block: 0

How did CCCCCC(=O)/C=C/C(=O)O do in these assays?
USP30 block: 10; OTUD3 inh: 2; USP28 inh: 6; USP17 block: -1

Results for O=C1c2[nH]nc(-c3ccccc3O)c2C(c2ccc(F)cc2)N1Cc1ccco1 (configuration not stated) ?
USP30 block: 52*; OTUD3 inh: 13; USP28 inh: 52*; USP17 block: 39*

What do the screens show for `COc1ccc(NC(=O)CSc2oc(-c3ccc(C)cc3)nc2S(=O)(=O)c2ccc(Br)cc2)c(OC)c1`?
USP30 block: 16; OTUD3 inh: 5; USP28 inh: 10; USP17 block: 59*

What do the screens show for `COc1ccc(-c2nccn3cc(C(=O)N4CCC5(CC4)OCCO5)nc23)cc1`?
USP30 block: 15; OTUD3 inh: 8; USP28 inh: 8; USP17 block: 6

Results for Cc1nc2ccccc2c(=O)n1Cc1ccc(-c2ccccc2)cc1 ?
USP30 block: -2; OTUD3 inh: 1; USP28 inh: -11; USP17 block: 51*

Results for COc1cccc(C(=O)[C@H]2[C@]3(C(=O)Nc4ccccc43)[C@@H]3CCCN3[C@@]23C(=O)Nc2ccccc23)c1 ?
USP30 block: 13; OTUD3 inh: 5; USP28 inh: 11; USP17 block: 4

Results for O=c1c(O)c(-c2ccc(O)c(O)c2)oc2cc(O)cc(O)c12 ?
USP30 block: 81*; OTUD3 inh: 95*; USP28 inh: 98*; USP17 block: 97*

Results for O=C(N[C@@H](Cc1ccccc1)C(=O)Nc1ccc2c(c1)OCCO2)c1cccnc1 ?
USP30 block: 9; OTUD3 inh: 0; USP28 inh: 3; USP17 block: 6

Results for O=C(NCc1cccnc1)c1ccc(Cn2cnc3ccccc3c2=O)o1 ?
USP30 block: 20; OTUD3 inh: 15; USP28 inh: 23; USP17 block: 7

What do the screens show for `Cc1cccc(Nc2nccnc2C2CCCN2C(=O)c2ncccn2)n1` (configuration not stated)?
USP30 block: 16; OTUD3 inh: 14; USP28 inh: 15; USP17 block: 16

What do the screens show for `Cc1sc(NC(=O)CN2CCCCCC2)nc1-c1ccc2c(c1)CCN2C(=O)C(C)C`?
USP30 block: -18; OTUD3 inh: -2; USP28 inh: 0; USP17 block: 21

Results for O=C(C1CCN(S(=O)(=O)c2ccc(Cl)cc2)CC1)N1CCOCC1 ?
USP30 block: -4; OTUD3 inh: -1; USP28 inh: -3; USP17 block: -11

What do the screens show for `CCc1ccc(NC(=O)CN=C2NS(=O)(=O)C(c3ccc(CC)cc3)=C2C)cc1`?
USP30 block: 23; OTUD3 inh: 8; USP28 inh: 22; USP17 block: 58*

Results for Cc1ccc(C(=O)N2CCN(C)c3nc4ccccc4nc32)cc1-n1cccc1 ?
USP30 block: -127; OTUD3 inh: -17; USP28 inh: -28; USP17 block: -20

What do the screens show for `Cc1cc(C(=O)N2CCCCCC2c2cc(C)no2)on1` (configuration not stated)?
USP30 block: 6; OTUD3 inh: 7; USP28 inh: 7; USP17 block: 13

What do the screens show for `NC(=O)c1cccc(NS(=O)(=O)c2ccccc2)c1`?
USP30 block: -1; OTUD3 inh: 0; USP28 inh: -15; USP17 block: -9

Results for COc1ccc(-n2nnc(-c3nc(-c4ccccc4F)no3)c2N)cc1 ?
OTUD3 inh: 1; USP17 block: 52*

How did CC1(C)Cc2nc3sc4c(=O)n(CC(=O)NCc5ccccc5)cnc4c3cc2CO1 do in these assays?
USP30 block: -6; OTUD3 inh: -1; USP28 inh: -1; USP17 block: 54*

What do the screens show for `O=c1[nH]c(=O)n(Cc2ccco2)c2c1CN(Cc1ccccc1)CN2`?
USP30 block: -21; OTUD3 inh: 2; USP28 inh: -1; USP17 block: -7

How did CCn1c(SCC(=O)N2c3ccccc3CC2C)nnc1-c1ccc2c(c1)OCCO2 (configuration not stated) do in these assays?
USP30 block: 73*; OTUD3 inh: 3; USP28 inh: 3; USP17 block: 21

What do the screens show for `N=C(N)C1CN(Cc2ccncc2)C(=O)NC1=O` (configuration not stated)?
USP30 block: -24; OTUD3 inh: -9; USP28 inh: -17; USP17 block: -28

How did COc1ccc(CCNC(=O)c2c(N)n(-c3cccc(Cl)c3)c3nc4ccccc4nc23)cc1 do in these assays?
USP30 block: -102; OTUD3 inh: -29; USP28 inh: -22; USP17 block: 65*

Results for Cc1cccc(NC(=O)CNc2nc(Nc3ccccc3)nc(Nc3ccccc3)n2)c1 ?
USP30 block: 32*; OTUD3 inh: 13; USP28 inh: 15

What do the screens show for `Cc1cccc(NC(=O)c2ccc(N3CCCC3)nn2)c1`?
USP30 block: 32*; OTUD3 inh: 0; USP28 inh: 12; USP17 block: -9

How did Cc1ccc(Nc2nc(N3CCCCC3)nc(N(c3ccccc3)c3ccccc3)n2)cc1 do in these assays?
USP30 block: -12; OTUD3 inh: -14; USP28 inh: -17

What do the screens show for `COc1ccc(S(=O)(=O)Nc2ccccc2C(=O)OCC(=O)c2ccc(Br)cc2)cc1OC`?
USP30 block: -20; OTUD3 inh: -9; USP28 inh: -11; USP17 block: -18

Results for Fc1ccc(-c2cn3c4ccccc4n(Cc4ccc(Cl)cc4)c3n2)cc1 ?
USP30 block: -12; OTUD3 inh: -11; USP28 inh: 29; USP17 block: 46*

How did CCC(C(=O)N1CCc2nc(NC)n(-c3ccccc3)c(=O)c2C1)c1ccccc1 (configuration not stated) do in these assays?
USP30 block: 0; OTUD3 inh: 0; USP28 inh: -5; USP17 block: -6

Screens from PubChem BioAssay.
